This passage reports z-score and composite z-score results from PubChem BioAssay.

Active and inactive are the calls of the source. Unless noted, how the calls were made is not given here.

The nature of assay [1]: resazurin metabolic signal in HepG2 cells – cell-based, resazurin fluorescence, 24 h, PK04 Diversity Set, profiling panel (AID 1172). Further: test concentration not given here. The note with it: HepG2 viability, higher = more signal.
The nature of assay [2]: budding yeast growth changes without added modifier – OD600, strain BY4716, 24 h, basal condition, primary screen (AID 1173). To be noted: S. cerevisiae BY4716 growth, OD600, 24 h; higher = more signal, called active from +8 up or from −8 down.
Assay [3] is described as follows: viability profiling in MM1S myeloma cells – cell-based, resazurin fluorescence, basal, 24 h, PK04 Diversity Set, profiling panel (AID 1174).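 Further: MM1S multiple myeloma cell line; test concentration not given here.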 To be noted: higher = more signal, called active from +8 up or from −8 down. For orientation: Alamar Blue is a resazurin reagent that responds to reducing activity.
Assay [4] deals with Dihydroorotate dehydrogenase (quinone), mitochondrial (Plasmodium falciparum (isolate 3D7)) (UniProt Q08210). Briefly: inhibition of P. falciparum DHODH – biochemical, C-terminal His tag, absorbance 600 nm, primary screen (AID 1175).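 Further: recombinant parasite enzyme with a five histidine tag at its C terminus; test concentration not given here.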 The note with it: PfDHODH enzyme, DCIP absorbance 600 nm; higher = more signal, called active from +8 up or from −8 down.
Assay [5] is described as follows: inhibition of PAO1 biofilm formation – strain PAO1, LB-PBS medium, absorbance 600 nm, primary screen (AID 1176). Further: test concentration not given here. The note with it: P. aeruginosa PAO1 growth/biofilm, A600, 12 h; higher = more signal.
Assay [6] can be described thus: growth modulation of vineyard yeast isolate – strain RM11-1a, OD600, basal, 24 h, primary screen (AID 1177).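 Further: cultures grown under basal conditions with no added stressor; test concentration not given here.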 The note with it: S. cerevisiae RM11-1a growth, OD600, 24 h; higher = more signal, called active from +8 up or from −8 down.
Assay [7] is described as follows: growth of efflux-deficient E. coli DRC39 – strain DRC39, OD650, 24 h, E. coli filamentation inducers, primary screen (AID 1178).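 Further: growth measured as culture turbidity by optical density at 650 nm; test concentration not given here.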 The note with it: E. coli DRC39 acrAB, higher = more signal, called active from +8 up or from −8 down.
Assay [8] in a line: growth of efflux-deficient E. coli DRC39 – strain DRC39, OD650, 48 h, E. coli filamentation inducers, primary screen (AID 1179).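 Further: screen aims at cell division blockers that make cells filament.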 The note with it: E. coli DRC39 delta-acrAB growth, higher = more signal, called active from +8 up or from −8 down.
Assay [9] in a line: viability profiling in RPMI8226 myeloma cells – cell-based, resazurin fluorescence, basal, 24 h, PK04 Diversity Set, profiling panel (AID 1180).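 Further: RPMI8826 multiple myeloma cell line at 5000 cells per well; test concentration not given here.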 To be noted: higher = more signal.
Assay [10] deals with E3 ubiquitin-protein ligase XIAP (Homo sapiens) (UniProt P98170). Kind of assay: small molecules binding XIAP protein – biophysical, small-molecule microarray, fluorescence 635 nm, primary screen (AID 1181).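 Further: score merges 667 nm emission and signal to noise over triplicate slides.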 To be noted: higher = more signal.
Sequence of E3 ubiquitin-protein ligase XIAP (Homo sapiens) (P98170 whole entry, looked up): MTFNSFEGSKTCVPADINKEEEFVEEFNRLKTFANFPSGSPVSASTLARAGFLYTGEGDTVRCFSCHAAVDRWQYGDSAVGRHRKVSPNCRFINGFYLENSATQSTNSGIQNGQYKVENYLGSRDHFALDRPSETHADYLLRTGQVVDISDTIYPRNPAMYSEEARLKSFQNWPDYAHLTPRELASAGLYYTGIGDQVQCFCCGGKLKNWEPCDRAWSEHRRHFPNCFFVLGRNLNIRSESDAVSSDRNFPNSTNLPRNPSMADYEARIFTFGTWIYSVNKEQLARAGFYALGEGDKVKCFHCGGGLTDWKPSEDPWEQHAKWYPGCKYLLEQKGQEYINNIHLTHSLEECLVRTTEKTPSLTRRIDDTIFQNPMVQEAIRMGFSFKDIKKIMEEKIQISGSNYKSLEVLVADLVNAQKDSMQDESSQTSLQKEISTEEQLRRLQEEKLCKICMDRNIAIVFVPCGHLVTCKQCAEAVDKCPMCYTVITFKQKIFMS

Sequence of Dihydroorotate dehydrogenase (quinone), mitochondrial (Plasmodium falciparum (isolate 3D7)) (Q08210 whole entry, looked up): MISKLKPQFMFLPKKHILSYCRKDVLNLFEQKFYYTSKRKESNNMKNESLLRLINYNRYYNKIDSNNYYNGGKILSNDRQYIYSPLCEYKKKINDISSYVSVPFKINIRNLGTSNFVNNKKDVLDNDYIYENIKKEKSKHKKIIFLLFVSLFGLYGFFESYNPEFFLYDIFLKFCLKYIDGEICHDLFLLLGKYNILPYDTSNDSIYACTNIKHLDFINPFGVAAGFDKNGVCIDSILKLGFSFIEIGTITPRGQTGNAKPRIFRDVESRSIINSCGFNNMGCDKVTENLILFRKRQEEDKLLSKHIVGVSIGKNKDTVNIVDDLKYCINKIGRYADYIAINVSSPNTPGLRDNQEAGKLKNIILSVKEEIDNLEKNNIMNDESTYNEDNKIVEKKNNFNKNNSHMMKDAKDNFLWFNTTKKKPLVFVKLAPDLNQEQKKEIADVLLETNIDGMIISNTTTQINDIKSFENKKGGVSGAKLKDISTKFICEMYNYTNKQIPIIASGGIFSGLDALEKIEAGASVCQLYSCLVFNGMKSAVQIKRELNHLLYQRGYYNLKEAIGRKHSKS

In the case of `O=C1NC(=O)C2C1C=CC(C(O)c1c(F)cccc1Cl)N2Nc1ccccn1` (stereo not given), the z-score in [1] was -1.73; in assay [2], 1.19 (inactive); in assay [3], -1.65 (inactive); in assay [5], 0.543 (inactive); in [6], -0.0601 (inactive); in assay [7], -0.883 (inactive). The z-score was -0.0739 (inactive) in assay [8] and -1.74 in [9]. Besides, the composite z-score in [4] was 0.722 (inactive); in assay [10], 0.118.

`C=C(CCCC)/C(=C/C[C@@H](OC(=O)c1ccncc1)c1cccc(OCCO)c1)c1cnc2ccccc2c1`: the z-score in [1] was 0.0976; in assay [2], -1.17 (inactive); in assay [3], -0.369 (inactive); in assay [5] it was 2.24 (inactive); in [6], 0.264 (inactive); in assay [7] it was 0.879 (inactive). In addition, the z-score is 0.357 (inactive) in [8] and 0.0765 in [9]. For the same molecule, the figures for the composite z-score in [4] and in [10] were -2.5 (inactive) and -0.0261, respectively.

For the molecule `COc1cc2c(cc1OC)CN(C(=O)[C@H]1[C@@H]3C(=O)O[C@@H](c4ccccc4)[C@@H](c4ccccc4)N3[C@@H](c3ccc(OCCO)cc3)[C@]13C(=O)Nc1ccc(C#CCCO)cc13)CC2`, the z-score in assay [1] was 0.687; in assay [2], 2.35 (inactive); in assay [3], 0.113 (inactive); in assay [5] it was 1.56 (inactive); in assay [6] it was 2.49 (inactive); in assay [7] it was -0.321 (inactive). The z-score in assay [8] is -0.61 (inactive); in [9], 0.969. In addition, the composite z-score in assay [4] is 0.129 (inactive); in assay [10], -0.351.

Turning to `O=C1O[C@@H](c2ccccc2)[C@@H](c2ccccc2)N2[C@@H](c3ccc(O)cc3)[C@]3(C(=O)Nc4ccccc43)[C@@H](C(=O)Nc3nc4ccccc4s3)[C@H]12`, the z-score in assay [1] is -1.66; in assay [2], -0.505 (inactive); in [3], -3.11 (inactive); in assay [5], 2.43 (inactive); in assay [6], 0.72 (inactive); in assay [7] it was -0.0021 (inactive). Besides, the z-score is 0.251 (inactive) in assay [8] and -4.69 in [9]. Also, the composite z-score in assay [4] was 0.162 (inactive); in assay [10] it was -0.0045.

Turning to `CN1C(=O)[C@@]2(CCS(=O)(=O)c3ccccc3)N=C(c3ccc(OCCCO)cc3)O[C@H]2c2ccccc21`, the z-score in assay [1] was 0.316; in [2] it was 0.369 (inactive); in assay [3], 0.718 (inactive); in assay [5], -0.469 (inactive); in [6], 0.64 (inactive); in assay [7] it was 0.606 (inactive). Moreover, the z-score in assay [8] was 0.946 (inactive); in assay [9] it was -1.09. Also, the results for the composite z-score in assay [4] and in [10] were 0.0865 (inactive) and 0.205, respectively.

`CC=CC(O)C1C=CC2C(=O)N(C)C(=O)C2N1Nc1ccc([N+](=O)[O-])cc1[N+](=O)[O-]` (stereo not given): the z-score in [1] was -1.12; in [2], 0.554 (inactive); in assay [3] it was -0.831 (inactive); in assay [5] it was 0.599 (inactive); in [6], 0.658 (inactive); in assay [7] it was -0.476 (inactive). Also, the z-score in assay [8] was -0.618 (inactive); in [9], -0.606. In addition, the composite z-score in [4] was 0.295 (inactive); in assay [10] it was -0.247.

For the molecule `COc1ccc(C(O)C2C=CC3C(=O)N(c4ccccc4)C(=O)C3N2Nc2ccccc2)cc1OCc1ccccc1` (stereo not given), the z-score in assay [1] was -1.04; in assay [2] it was -2.82 (inactive); in assay [3], -1.24 (inactive); in [5] it was 1.67 (inactive); in assay [6], 0.0482 (inactive); in [7], -0.628 (inactive). Besides, the z-score in assay [8] was -0.131 (inactive); in assay [9], -1.2. In addition, the composite z-score is 0.416 (inactive) in assay [4] and 0.0714 in assay [10].

In the case of `O=C1OC[C@@H](c2ccccc2)N2CC(/C=C/c3ccccc3)=CC12` (stereo not given in full), the z-score in assay [1] is 0.015; in [2] it was -2.25 (inactive); in assay [3] it was 0.0637 (inactive); in assay [5], -0.14 (inactive); in assay [6], 0.388 (inactive); in [7] it was -0.338 (inactive). Moreover, the z-score in assay [8] is -0.827 (inactive); in assay [9] it was 0.594. Moreover, the figures for the composite z-score in assay [4] and in [10] were 0.685 (inactive) and -0.102, respectively.

Consider `O=C1c2ccccc2[C@@]2(Cc3ccccc3N(C3CC3)C2=O)[C@H](c2ccc(CO)cc2)N1C1CCCCC1`, for which the z-score in assay [1] is -0.319; in [2], 0.979 (inactive); in assay [3], -0.36 (inactive); in assay [5] it was 0.264 (inactive); in [6], 1.24 (inactive); in assay [7], 0.609 (inactive). The z-score in [8] was 0.106 (inactive); in assay [9] it was -0.546. The composite z-score was -4.68 (inactive) in assay [4] and 0.242 in assay [10].
